Assay outcomes from PubChem.
Only some compounds are listed: those with a hit (about 6.7% of all), similar ones and a draw of the others.
C diff HTS – blocks growth of Clostridium difficile. growth activity, negative = inhibition, % at 16 µg/mL (by protocol). AID 1259249. 86,000 tested, 0.25% active. Clostridium difficile clinical isolate growth, OD600, 24 h; active compounds read low;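 active = mean growth activity at or below -80% and every replicate also at or below -80%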;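 also: 0% = DMSO wells and -100% = levofloxacin 16 µg/mL wells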
Pf Dd2 inh – P. falciparum Dd2 growth inhibition; 94,000 tested, 2.3% active; SYBR Green, 72 h; active compounds read low; activity change, % at 10 µM; in the data active = activity change below about -80%
T cruzi growth-1 – T. cruzi proliferation inhibition | T. cruzi beta-gal in NIH3T3, GalScreen luminescence, 90 h | 77,000 tested, 5.9% active | inhibition, % at 8.34 µM;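 active = mean inhibition above about 93%, with at least 55% of replicates each passing it, limit read from the data, passing the limit was not always enough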
T cruzi growth-2 – Trypanosoma cruzi proliferation inhibition | T. cruzi beta-gal in NIH3T3, GalScreen luminescence, 90 h | 5,600 tested, 72% active | shares compounds with T cruzi growth-1 | inhibition, % at 8.35 µM;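 active = mean replicate inhibition above about 95% and at least 55% of replicates individually reaching it, limit read from the data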
T cruzi growth-3 – blocks T. cruzi growth in NIH3T3 host cells; shares compounds with T cruzi growth-1; T. cruzi beta-gal in NIH3T3, GalScreen luminescence, 90 h; inhibition, % at 2.09 µM; 5,600 tested, 21% active;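 active = mean inhibition above about 95%, with at least 55% of replicates also reaching it, limit read from the data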;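 also: plate controls were neutral control median for no effect and positive control median for full effect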
3T3 cytotox – kills mouse NIH/3T3 fibroblasts; shares compounds with T cruzi growth-1; NIH/3T3 viability, CellTiter-Glo ATP luminescence, 90 h; cytotoxicity (signal decrease), % at 8.35 µM; 5,600 tested, 14% active; AID 651742;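 active = mean signal decrease across replicates above about 35% based on untreated-well scatter, with enough replicates individually passing, limit read from the data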;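 also: 0% = median of neutral control wells and 100% = median of positive control wells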
NIH3T3 tox 2 – cytotoxicity in mouse NIH/3T3 fibroblasts; shares compounds with T cruzi growth-1; NIH/3T3 viability, CellTiter-Glo ATP luminescence, 90 h; inhibition, % at 24.9 µM; 5,600 tested, 56% active; AID 651744;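 active = mean loss of cell viability signal at or above a set limit, and enough replicates individually reaching it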;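 also: 0% = median of neutral control wells and 100% = median of positive control wells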
* = called active by the depositor.

Screening C[C@H]1CN([C@@H](C)CO)C(=O)Cc2cc(NC(=O)CCCCCC(=O)Nc3ccccc3N)ccc2O[C@@H]1CN(C)C(=O)Nc1cccc2ccccc12 returned C diff HTS -1.5 and Pf Dd2 inh -22.5.
`COc1ccc2c3c(n(C)c2c1)[C@H](CO)N(C(=O)CC1CC1)CC31CCN(C(=O)C2CCCC2)CC1` gave C diff HTS -6.9 and Pf Dd2 inh -42.0.
Screening CCC(=O)N1CCCCN2[C@@H](CO)[C@H](c3ccc(C#Cc4ccccc4F)cc3)[C@@H]2C1 returned C diff HTS -8.8, Pf Dd2 inh -29.0, T cruzi growth-1 123.8*, T cruzi growth-2 108.6*, T cruzi growth-3 90.7, 3T3 cytotox 45.2* and NIH3T3 tox 2 103.5*.
O=C(C[C@H]1CC[C@H]2[C@@H](COC[C@H](O)CN2Cc2cccc(C(F)(F)F)c2)O1)NCc1ccc(Cl)cc1 was read as C diff HTS 33.8, Pf Dd2 inh -14.1, T cruzi growth-1 127.8*, T cruzi growth-2 107.0*, T cruzi growth-3 54.4, 3T3 cytotox 24.6 and NIH3T3 tox 2 inconclusive.
`CCCN(C)C[C@H]1Oc2ncc(-c3cccc(C(=O)N(C)C)c3)cc2C(=O)N([C@H](C)CO)C[C@@H]1C` gave C diff HTS -5.7, Pf Dd2 inh -20.6 and T cruzi growth-1 18.1.
CC(=O)N(C)C[C@H]1Oc2cc(C#Cc3ccccc3)ccc2S(=O)(=O)N([C@@H](C)CO)C[C@H]1C was read as C diff HTS -3.0, Pf Dd2 inh -36.0 and T cruzi growth-1 33.8.
C[C@H]1CN([C@@H](C)CO)C(=O)Cc2cc(NC(=O)C3CCCCC3)ccc2O[C@@H]1CN(C)Cc1ccc(-c2ccccc2)cc1 was read as C diff HTS 35.2, Pf Dd2 inh -25.3, T cruzi growth-1 99.1*, T cruzi growth-2 103.5*, T cruzi growth-3 71.0, 3T3 cytotox -5.7 and NIH3T3 tox 2 14.2.
`COc1ccc(NC(=O)Nc2ccc3c(c2)C(=O)N([C@@H](C)CO)C[C@H](C)[C@H](CN(C)C)OCCCC[C@H](C)O3)cc1` gave C diff HTS -0.4, Pf Dd2 inh -25.8, T cruzi growth-1 96.1*, T cruzi growth-2 64.1, T cruzi growth-3 -39.3, 3T3 cytotox -10.3 and NIH3T3 tox 2 3.6.
C[C@@H]1CN([C@@H](C)CO)C(=O)c2cccc(NC(=O)c3ccc(-c4nccs4)cc3)c2O[C@@H]1CN(C)S(=O)(=O)c1cn(C)cn1 was read as C diff HTS -1.7, Pf Dd2 inh -15.9 and T cruzi growth-1 -7.1.
For COc1ccc(NC(=O)Nc2ccc3c(c2)C(=O)N([C@H](C)CO)C[C@H](C)[C@H](CN(C)C(=O)Nc2ccc(C(F)(F)F)cc2)OCCCC[C@@H](C)O3)cc1 the results were C diff HTS -0.2 and Pf Dd2 inh -26.9.
`CCCC#Cc1ccc([C@@H]2[C@@H](CO)N3CCCCN(S(=O)(=O)CC)C[C@H]23)cc1` gave C diff HTS 11.6, Pf Dd2 inh 6.7 and T cruzi growth-1 -4.7.
C/C=C/c1ccc2c(c1)O[C@@H](CN(C)CC1CC1)[C@@H](C)CN([C@H](C)CO)S2(=O)=O was read as C diff HTS 4.7, Pf Dd2 inh -43.7 and T cruzi growth-1 31.6.
Screening COc1ccc(S(=O)(=O)N(C)C[C@@H]2Oc3ccc(NS(=O)(=O)c4ccc(C)cc4)cc3CC(=O)N([C@H](C)CO)C[C@@H]2C)cc1 returned C diff HTS 9.7, Pf Dd2 inh -69.4 and T cruzi growth-1 -7.7.
Screening C[C@@H]1CCCCO[C@H](CN(C)C(=O)c2ccncc2)[C@H](C)CN([C@H](C)CO)C(=O)c2cc(NC(=O)c3ccccc3)ccc2O1 returned C diff HTS -0.7, Pf Dd2 inh -7.3, T cruzi growth-1 97.1*, T cruzi growth-2 23.5, T cruzi growth-3 -16.6, 3T3 cytotox 12.0 and NIH3T3 tox 2 10.7.
For C[C@H]1CN([C@@H](C)CO)S(=O)(=O)c2ccc(C#CCC3CCCC3)cc2O[C@@H]1CN(C)C(=O)CN(C)C the results were C diff HTS 4.1, Pf Dd2 inh -71.8 and T cruzi growth-1 121.7.
For CCNC(=O)C[C@H]1CC[C@H]2[C@@H](COC[C@H](O)CN2C(=O)C2CC2)O1 the results were C diff HTS -3.4, Pf Dd2 inh -0.8 and T cruzi growth-1 -10.6.
